Screening data: PubChem BioAssay, National Center for Advancing Translational Sciences (NCATS)
VACV mCherry inh – vaccinia inhibition (mCherry reporter); actives 0.63% (n = 310,000); Vaccinia virus mCherry reporter infection, fluorescence; Potency, µM (titrated, usually from 36.5 µM), actives largely listed as inhibitors; calls by dose curve; tested in A549 cells; also: nearly all actives have a fitted effect of over 35% in size
FMDV inh – blocks foot and mouth disease virus; FMDV antiviral cell-based qHTS; Potency, µM (top dose mostly 57.9 µM), most hits filed as inhibitors; actives 1.2% (n = 410,000); AID 1159524; calls by dose curve; tested in HEK293T cells; also: read-out not given here; nearly all actives have a fitted effect of over 45% in size
Lassa entry inh – Lassa virus entry inhibition | Lassa virus pseudotype entry inhibition, cell reporter | Potency, µM (titrated, usually from 37.9 µM), most hits filed as inhibitors | actives 1.2% (n = 300,000) | AID 540256; calls by dose curve; tested in HEK293 cells; also: nearly all actives have a fitted effect of over 50% in size
HCMV antiviral – inhibitors of human cytomegalovirus | HFF cells, HCMV-luciferase reporter, 72 h; active compounds read low | AID 1259415 | actives 4.5% (n = 410,000) | activity change, negative = inhibition, % at 57.5 µM; in the data active = activity change below about -60%; inconclusive = no clear call, values can overlap the other calls; inactive = above about -39%
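HFF cells seeded 16 h at 37C, treated with compounds, infected with luciferase-reporter HCMV at MOI 1 PFU/cell; luciferase read at 72 h post infection, normalized to buffer-only and Salinomycin controls.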
Vaccinia Venus – inhibitors of vaccinia virus (Venus reporter); Vaccinia virus Venus reporter expression, fluorescence; actives 0.46% (n = 330,000); AID 720580; Potency, µM (series often up to 36.5 µM), usual class: inhibitors; calls by dose curve; tested in A549 cells; also: nearly all actives have a fitted effect of over 30% in size
Marburg entry inh – Marburg virus entry inhibition; AID 540276; Marburg virus pseudotyped entry inhibition, cell reporter; Potency, µM (highest dose often 37.8 µM), actives largely listed as inhibitors; actives 1.8% (n = 300,000); calls by dose curve; tested in HEK293 cells
HeLa G2M arrest – inducers of G2/M cell cycle arrest in HeLa cells; shares compounds with Marburg entry inh; HeLa cell cycle G2/M arrest, Hoechst DNA content imaging; Potency, µM, usual class: inhibitors; actives 60% (n = 25); AID 2441
WI-38 tox – WI-38 cytotoxicity of perinucleolar compartment inhibitors. 120 tested, under 10 active. WI-38 normal lung fibroblasts, ATPLite luminescence ATP viability, 24 h. AID 2729. Potency, µM (top dose mostly 46.1 µM), most hits filed as inhibitors. shares compounds with Marburg entry inh
PNC inh conf – confirmation of perinucleolar compartment assembly inhibitors; Potency, µM (series often up to 46.1 µM), usual class: inhibitors; AID 2730; shares compounds with Marburg entry inh; actives 50% (n = 120); PC3M PTB-GFP, PNC prevalence imaging, 16 h
PC3M caspase – counter-screen for PNC inhibitors: PC3M caspase 3/7 activation; 120 tested, under 10 active; activity change, positive = activation, % at 46.1 µM; PC3M-GFP caspase 3/7 activation, luminescence, 24 h; shares compounds with Marburg entry inh
Each line names hits and unclear results; the compound was inactive in the other large screens (follow-up assays come after a bar, where shown); ! = a repeat was not active. Rows were chosen to be rich in hits. Some 6.5% of all compounds tested hit in one or more screens of this group. Unless noted, calls follow the shape of the dose curve; as a rule, active = well fitted curve in the direction sought with a large enough effect; inconclusive = small, poorly fitted or top-dose-only effect, or another doubt; inactive = no such curve, though single readings can be large; an effect the other way counts as inactive or inconclusive.

CN1CCN(CCCN2c3ccccc3Sc3ccc(S(=O)(=O)N(C)C)cc32)CC1	VACV mCherry inh inconclusive, FMDV inh inconclusive (no result: Lassa entry inh, Marburg entry inh)
Cc1cc[n+](C2=C([O-])c3ccccc3C(=O)/C2=N\S(=O)(=O)c2cccs2)cc1C	Lassa entry inh inconclusive, Marburg entry inh inconclusive | WI-38 tox inactive | PNC inh conf inconclusive | PC3M caspase inconclusive
Cc1cccc(C)c1Nc1c(-c2ccc(N3CCOCC3)cc2)nc2ncccn12	none | WI-38 tox inactive | PNC inh conf inactive | PC3M caspase inactive
Cc1c(C#N)c(N)nc2c3c(sc12)NC(=O)CC3c1ccccc1 (centres undefined)	Marburg entry inh inconclusive
CC12CCC3c4ccc(O)cc4CCC3C1CCC2O (centres undefined)	none (no result: VACV mCherry inh, Lassa entry inh, HCMV antiviral, Vaccinia Venus, Marburg entry inh)
COc1ccc(CN2CCC(C(=O)NCCc3ccc(OC)c(OC)c3)CC2)c(OC)c1	Marburg entry inh inconclusive (no result: VACV mCherry inh) | WI-38 tox inactive | PNC inh conf inconclusive | PC3M caspase inactive
CN(C)CCCN1c2ccccc2Sc2ccc(Cl)cc21	VACV mCherry inh inconclusive, FMDV inh inconclusive, Lassa entry inh 23.1µM, HCMV antiviral -66.1!, Vaccinia Venus inconclusive, Marburg entry inh 5.62µM | HeLa G2M arrest inconclusive
Cn1c2ccccc2c(=O)c2ccc(NCCc3cccs3)cc21	Vaccinia Venus inconclusive (no result: Lassa entry inh, Marburg entry inh)
Cc1cc(C)c(S(=O)(=O)/N=C2/C=C(Sc3ncn[nH]3)C(=O)c3ccccc32)cc1C	VACV mCherry inh inconclusive, FMDV inh inconclusive, Lassa entry inh 12.6µM, HCMV antiviral -100.5, Vaccinia Venus 6.31µM, Marburg entry inh 1.58µM | WI-38 tox inactive | PNC inh conf 6.31µM | PC3M caspase inactive
Oc1ccc(-c2nc(-c3ccc(F)cc3)c(-c3ccncc3)[nH]2)cc1	FMDV inh inconclusive, Lassa entry inh inconclusive, Marburg entry inh 5.01µM | HeLa G2M arrest inconclusive
Cn1cnc(S(=O)(=O)Nc2cc(C(F)(F)F)ccc2N2CCOCC2)c1	Marburg entry inh inconclusive
Cc1c(C#N)c(N)nc2c3c(sc12)NC(=O)CC3c1ccc(F)cc1 (centres undefined)	Marburg entry inh inconclusive | WI-38 tox inactive | PNC inh conf inactive | PC3M caspase inactive
CCC(C)NC(=O)c1c(-c2ccccc2)c(-c2ccccc2)nn(C)c1=O (centres undefined)	none
O=C(O)c1ccc(-c2nc(-c3ccccc3)c(-c3ccccc3)[nH]2)cc1	Lassa entry inh inconclusive
CC(C)CNC(=O)CSc1nnc(-c2cccc(S(=O)(=O)N3CCCCC3)c2)o1	VACV mCherry inh inconclusive, Vaccinia Venus inconclusive | WI-38 tox inactive | PNC inh conf inactive | PC3M caspase inactive
COc1ccc(-n2c(SC(C)C(=O)Nc3ncc(Cl)cc3Cl)nc3ccccc32)cc1 (centres undefined)	VACV mCherry inh inconclusive, Lassa entry inh 0.251µM, HCMV antiviral -85.0, Marburg entry inh inconclusive | WI-38 tox inconclusive | PNC inh conf 3.16µM | PC3M caspase inactive
CCCCN(C(=O)c1ccccc1F)c1c(N)n(CCC)c(=O)[nH]c1=O	none
O=C(Nc1ccccc1)N1CCCC2(CCN(S(=O)(=O)c3ccccc3)CC2)C1	none (no result: VACV mCherry inh, Lassa entry inh, HCMV antiviral, Vaccinia Venus, Marburg entry inh)
COc1cc(/C=N/NC(=O)c2ccc3nc[nH]c3c2)cc(OC)c1OC	none (no result: HCMV antiviral)
CC(=O)O[C@H]1C(=O)[C@@]2(C)C([C@H](OC(=O)c3ccccc3)[C@]3(O)C[C@H](OC(=O)[C@H](O)[C@@H](NC(=O)c4ccccc4)c4ccccc4)C(C)=C1C3(C)C)[C@]1(OC(C)=O)CO[C@@H]1C[C@@H]2O (some centres undefined)	Lassa entry inh inconclusive, Marburg entry inh 0.251µM (no result: HCMV antiviral) | HeLa G2M arrest 0.0126
COc1cc2c(cc1O)CCC1C2CC[C@]2(C)[C@@H](O)CC[C@@H]12 (some centres undefined)	Marburg entry inh inconclusive (no result: VACV mCherry inh, FMDV inh, Lassa entry inh, HCMV antiviral, Vaccinia Venus) | HeLa G2M arrest 1.12
COc1ccc(CCNC(=O)C2CC2)cc1OC	none (no result: FMDV inh)
C[C@]12CC[C@@H]3c4ccc(O)cc4CC[C@H]3[C@@H]1CC[C@@H]2O	Lassa entry inh inconclusive, Marburg entry inh inconclusive | HeLa G2M arrest 10
Cc1ccc(C2=NCCn3nc4cc([N+](=O)[O-])ccc4c32)cc1	VACV mCherry inh inconclusive (no result: Lassa entry inh, Marburg entry inh)
COc1cc(/C=N/NC(=O)c2ccc(CSc3nc4ccccc4[nH]3)cc2)cc(OC)c1OC	FMDV inh inconclusive, Lassa entry inh inconclusive, Marburg entry inh inconclusive | WI-38 tox inactive | PNC inh conf inactive | PC3M caspase inactive
COc1cccc(/C=N/NC(=O)c2cc3c(OC)c(OC)ccc3[nH]2)c1OC	Lassa entry inh inconclusive, Marburg entry inh inconclusive | WI-38 tox inactive | PNC inh conf inconclusive | PC3M caspase inactive
CC(=O)c1c(C)cc(C)c(CSc2nc(C)cc(=O)[nH]2)c1C	Marburg entry inh inconclusive (no result: FMDV inh) | WI-38 tox inactive | PNC inh conf inconclusive | PC3M caspase inactive
Cc1ccc(Nc2c(-c3ccc(N4CCOCC4)cc3)nc3ncccn23)c(C)c1	VACV mCherry inh inconclusive, Marburg entry inh inconclusive
COc1cc(OC)c(/C=C2/C(=O)Nc3ccccc32)c(OC)c1	Lassa entry inh inconclusive, Marburg entry inh 0.891µM (no result: VACV mCherry inh, FMDV inh, HCMV antiviral, Vaccinia Venus) | HeLa G2M arrest 2
